Binding signal data for 54 sequences are collected here from PMC7819943, “Rice protein-binding microarrays: a tool to detect cis-acting elements near promoter regions in rice”.

The full ranking holds about 39,000 sequences; the median of “fluorescence intensity (a.u.)” is about 4,300, and the highest 2% start at about 39,000. The list comes from a sample in which the highest values are over-represented; it also holds similar and randomly drawn sequences.

For the assay, the target named is T1, OsSMF1 (Oryza sativa, UniProt Q6ZLB0 1-436).
T1 sequence: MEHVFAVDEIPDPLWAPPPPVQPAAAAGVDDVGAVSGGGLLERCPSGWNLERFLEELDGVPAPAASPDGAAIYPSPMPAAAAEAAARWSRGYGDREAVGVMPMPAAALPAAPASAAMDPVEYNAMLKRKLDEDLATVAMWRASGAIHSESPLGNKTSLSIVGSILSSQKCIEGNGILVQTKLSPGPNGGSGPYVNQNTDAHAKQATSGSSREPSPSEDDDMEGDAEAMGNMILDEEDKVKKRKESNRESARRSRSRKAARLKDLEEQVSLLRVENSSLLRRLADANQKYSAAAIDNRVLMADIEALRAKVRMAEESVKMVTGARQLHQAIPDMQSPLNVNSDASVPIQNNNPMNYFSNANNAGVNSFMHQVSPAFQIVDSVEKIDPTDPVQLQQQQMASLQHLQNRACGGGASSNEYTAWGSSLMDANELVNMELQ
Description: protein-binding microarray (RPBM); PBS, 2% BSA, 51.3 ng/ul salmon testes DNA, 50 uM zinc acetate, 200 nM TF, 25 C, 1 h; high values mean tight binding. Conditions: protein: recombinant; tags: N-terminal polyhistidine and DsRed monomer fusion (pET32a); chain copies: 2; label: CyDye5-dUTP incorporated in the synthesized complementary strand; 3' TTTTT single-stranded linker to array surface; dsDNA, one strand shown. A digest of the protocol: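 The binding signal is fluorescence intensity per array feature (arbitrary units). Readings came from an Axon 4000B scanner after a washed, 2% BSA-blocked, double-stranded custom Agilent array had been incubated for 1 h at 25 °C with 200 nM protein and 50 µM zinc acetate. The protein was a Ni–NTA-purified transcription factor fused N-terminally to polyhistidine and DsRed, expressed in E. coli BL21-CodonPlus.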
As for “ACTTAATAAAATCAAACGTCACAGTTCCGTACTTTTCAGTCGGAGTCACCTAGTGCAG”, the binding signal is 35900 fluorescence intensity (a.u.).

Regarding “TATATGAAATTATTATTTGATTTCTTGATCATATAATGTACGGAGTCACCTAGTGCAG”, the binding signal was 3440 fluorescence intensity (a.u.).

As to “CGTAGAGGAATAACAATGGAACGTCATCCCTCTCTGTTCGCGGAGTCACCTAGTGCAG”, the binding signal is 4120 fluorescence intensity (a.u.).

“GCCGTTGTCCGAAGGTTCAGCATATTGCTGACATATTGCCCGGAGTCACCTAGTGCAG”: the binding signal is 4940 fluorescence intensity (a.u.).

Turning to “TACGTGTGTTGATTTCCGTGACATATGCATAAATTTCTTTCGGAGTCACCTAGTGCAG”, the binding signal is 3530 fluorescence intensity (a.u.).

As to “GTGGTACACGCATGCTGACTAATTAAGACCGACAGAATCCCGGAGTCACCTAGTGCAG”, the binding signal is 3390 fluorescence intensity (a.u.).

On to “TCCGTTCTGTTTATGAATAACGGTCGAAAACGTAATAACCCGGAGTCACCTAGTGCAG”, for which the binding signal was 46300 fluorescence intensity (a.u.).

For “AGTATGCTTTTCTTAACGATGACGTCAGCATACACCTCGGCGGAGTCACCTAGTGCAG”, the binding signal was 45200 fluorescence intensity (a.u.).

As for “TTCAAGTCCAACCTCGGCCACATGCTCCGCCTCCGCCTCGCGGAGTCACCTAGTGCAG”, the binding signal is 3780 fluorescence intensity (a.u.).

Take “ATTTAGTGCTAAATATGTAGTTTCATGATACATCATGTTACGGAGTCACCTAGTGCAG”: the binding signal was 3850 fluorescence intensity (a.u.).

Consider “CCCCTCCCCATCGTCAGCATCTTTCTTTCTCTTCCCATCCCGGAGTCACCTAGTGCAG”, for which the binding signal was 6610 fluorescence intensity (a.u.).

In the case of “GCTCCTCCCGTGCCGCCGCCGTCTCGCGCCAGTGCGTCTCCGGAGTCACCTAGTGCAG”, the binding signal was 3330 fluorescence intensity (a.u.).

As to “CTGTGAGTTCGTTGTCTGAGTGAGAGCTGGACGTGCTGCACGGAGTCACCTAGTGCAG”, the binding signal was 33000 fluorescence intensity (a.u.).

Turning to “TTTTAAGGGGCAAATCTTACCAACTTTTACTAGCGTGTCACGGAGTCACCTAGTGCAG”, the binding signal was 3680 fluorescence intensity (a.u.).

For “CTGCTCCTAGTCACACTTGACAGTTCAGCTTCAGCTCCTCCGGAGTCACCTAGTGCAG”, the binding signal was 6360 fluorescence intensity (a.u.).

As for “TATGTACCTTTTCCACAGAACCCTCTACTGTGCCAGGTCACGGAGTCACCTAGTGCAG”, the binding signal was 15600 fluorescence intensity (a.u.).

With “GCATGGCGCCGCCATCTCGGATTCGCCGTAGTGTCTCCGCCGGAGTCACCTAGTGCAG”, the binding signal was 35300 fluorescence intensity (a.u.).

On to “TTCACGCCCTGTAACATCGTGTGCATCCATCCCTCCACCGCGGAGTCACCTAGTGCAG”, for which the binding signal is 4190 fluorescence intensity (a.u.).

Regarding “TTTTATCACATCGTTTTAATTTCAACCAAACTTTCAATTTCGGAGTCACCTAGTGCAG”, the binding signal was 32600 fluorescence intensity (a.u.).

With “TGTACCTGAAACTATTGTTATGTCCAGGTCAGGAGCAGTGCGGAGTCACCTAGTGCAG”, the binding signal is 3360 fluorescence intensity (a.u.).

As for “ATTGTTGACACTATGACTTTCTTACTTTGACCGCAATTTTCGGAGTCACCTAGTGCAG”, the binding signal is 3720 fluorescence intensity (a.u.).

As to “ATTTGGGCGGCAAGCTGACGTGGCACACGGCGTCATGACTCGGAGTCACCTAGTGCAG”, the binding signal is 18100 fluorescence intensity (a.u.).

Regarding “GGTTTTAGCTGACGTGGCGCCTACGTGACAGTGTTGACCCCGGAGTCACCTAGTGCAG”, the binding signal is 32700 fluorescence intensity (a.u.).

In the case of “CCATCCCATGGTGGGCCGGTTAGTTCTGTTCCTGGGCCATCGGAGTCACCTAGTGCAG”, the binding signal is 64400 fluorescence intensity (a.u.).

On to “GATTGATGAGGCCGCAAAGCCTGGCTGCCTGCCTGCTTCTCGGAGTCACCTAGTGCAG”, for which the binding signal is 54300 fluorescence intensity (a.u.).

As to “GTCCATCGGATCGGGAGCGCGCGGCGAGGCAGGCGGGGTCCGGAGTCACCTAGTGCAG”, the binding signal is 44300 fluorescence intensity (a.u.).

Take “GGTCGATGATGATGATGACGACGACGAGAGGAGGAGAGATCGGAGTCACCTAGTGCAG”: the binding signal was 3820 fluorescence intensity (a.u.).

In the case of “CGCCGCCTCCGCCTCCGCCTCCGCTGCTCGCCGACCGGAGCGGAGTCACCTAGTGCAG”, the binding signal was 4680 fluorescence intensity (a.u.).

For the sequence “ATACATAGCCATATATAAAATTAATGTGATAACATATTCTCGGAGTCACCTAGTGCAG”, the binding signal was 3660 fluorescence intensity (a.u.).

Regarding “CTCCTACATGCACTCCCCTCTACAAAACCACAACCAGCATCGGAGTCACCTAGTGCAG”, the binding signal was 3600 fluorescence intensity (a.u.).

Take “CCAAGGTAAGATGAAGCAGCAGCATTTGCATTAAACTATCCGGAGTCACCTAGTGCAG”: the binding signal was 60100 fluorescence intensity (a.u.).

On to “TTGTAAGCTCAGCCTAGATAGAGTGAAGATATTTTATTGGCGGAGTCACCTAGTGCAG”, for which the binding signal is 49700 fluorescence intensity (a.u.).

Take “ACGACACTACCAATTGTTTGGCCTTCAATCCAAACTAGCACGGAGTCACCTAGTGCAG”: the binding signal was 3500 fluorescence intensity (a.u.).

Take “AGCGGACGCGCGGTATGGTCGATGGATGATGACACACGGTCGGAGTCACCTAGTGCAG”: the binding signal was 5210 fluorescence intensity (a.u.).

Regarding “AGTGCCTATGTGGCGTTGACGTGGCGCTTACGTGGCAATTCGGAGTCACCTAGTGCAG”, the binding signal is 27500 fluorescence intensity (a.u.).

In the case of “ATAAAATTGCCACATAAGCACCACGTCAATGCTATGTGGGCGGAGTCACCTAGTGCAG”, the binding signal was 29700 fluorescence intensity (a.u.).

Turning to “ATTGCAACCGGAGAGCCTGACCAAAGAAATTCAGATCCTTCGGAGTCACCTAGTGCAG”, the binding signal was 3200 fluorescence intensity (a.u.).

Regarding “ACCTGTGAATGTCTCTAGTGTGACGACTCTACTTCAGTTTCGGAGTCACCTAGTGCAG”, the binding signal is 4050 fluorescence intensity (a.u.).

For the sequence “CAATCCCACCTCGCGCGATGACTCCGCACCCGCCCCACCTCGGAGTCACCTAGTGCAG”, the binding signal is 7260 fluorescence intensity (a.u.).

Consider “GGGCTTGCCCATTACGCGTTGCTATAGACGCCCTTTCATTCGGAGTCACCTAGTGCAG”, for which the binding signal was 41600 fluorescence intensity (a.u.).

With “GAACGATGACGGCGCGATGGCCGCCGCCGTGGCGCGGACGCGGAGTCACCTAGTGCAG”, the binding signal is 3210 fluorescence intensity (a.u.).

For the sequence “TAAAGCTTTTATGAATGAATAGCCTCGCTGGCAAGTGGGCCGGAGTCACCTAGTGCAG”, the binding signal is 3560 fluorescence intensity (a.u.).

In the case of “GACACAAACAAAATCGAGAAGATGGCATACCTACCATACACGGAGTCACCTAGTGCAG”, the binding signal is 22800 fluorescence intensity (a.u.).

Turning to “GGGGTTAGTCGCCGGAGGTGTGGCGTGTCGACACGTACGCCGGAGTCACCTAGTGCAG”, the binding signal was 8720 fluorescence intensity (a.u.).

Take “CTAAAACCACATATAAGGAGTGTCCTGTAGCAAAATTTCCCGGAGTCACCTAGTGCAG”: the binding signal is 4200 fluorescence intensity (a.u.).

For the sequence “ACATTACCAAATTTTAACAATGCCAAAATTTTGGTAAGGTCGGAGTCACCTAGTGCAG”, the binding signal is 3450 fluorescence intensity (a.u.).

Regarding “CCACCATGGCATGCCACGTCAACACACAGAGTGGGTTGGACGGAGTCACCTAGTGCAG”, the binding signal is 17900 fluorescence intensity (a.u.).

Take “AACCAGCCACGTAGGCGCCACGTCAGCCAAAACTGCTATCCGGAGTCACCTAGTGCAG”: the binding signal was 35900 fluorescence intensity (a.u.).

For “TACGCCGTTACGTGGTATGGTGTTGTGCCATTTCAGTCGGCGGAGTCACCTAGTGCAG”, the binding signal was 3500 fluorescence intensity (a.u.).

“GACCCTGCCGCCCTCCATTTGGGCGGCAAGCTGACGTGGCCGGAGTCACCTAGTGCAG”: the binding signal is 32700 fluorescence intensity (a.u.).

Take “AACTTCAATTTCAAATAACAGGGTCAAATAAACAAACCTACGGAGTCACCTAGTGCAG”: the binding signal was 4590 fluorescence intensity (a.u.).

“CCGTTGAATGTGCCAGACAAACTGAGTGTAATTTAATATTCGGAGTCACCTAGTGCAG”: the binding signal is 65100 fluorescence intensity (a.u.).

Turning to “TTGGGGAAAAGTTTTGAGTTTGATTGTCACATCGGATATACGGAGTCACCTAGTGCAG”, the binding signal is 53000 fluorescence intensity (a.u.).

“CTGTCCATTGATCTGTCCCTGGCAGCGACGTGACGTCCCACGGAGTCACCTAGTGCAG”: the binding signal was 4890 fluorescence intensity (a.u.).
